Reference: the supplement of paper PMC6411743
± gives the standard deviation of the averaged measurements. About 5,400 targets were measured; listed, in parts, are those with the largest changes and a random draw of the rest.

Compound: Nc1nc2c(ncn2[C@@H]2O[C@H](COP(=O)(O)OP(=O)(O)OP(=O)(O)O)[C@@H](O)[C@H]2O)c(=O)[nH]1 [guanosine triphosphate]
Assay: NP40-soluble protein abundance relative to vehicle (solubility fold change) (ratio); higher = more soluble protein in presence of GTP
How it was run: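 Values are fold changes against the detergent-processed vehicle, based on vsn-normalised intensities. Jurkat crude lysate was treated at eight concentrations from 0.1 to 10 mM (10 min at room temperature, then 3 min at 37 °C), solubilised with 0.8% NP40 and benzonase, ultracentrifuged and analysed by TMT-labelled LC-MS/MS over three independent experiments.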

UniProt Q14152, sequence (Q14152 whole entry): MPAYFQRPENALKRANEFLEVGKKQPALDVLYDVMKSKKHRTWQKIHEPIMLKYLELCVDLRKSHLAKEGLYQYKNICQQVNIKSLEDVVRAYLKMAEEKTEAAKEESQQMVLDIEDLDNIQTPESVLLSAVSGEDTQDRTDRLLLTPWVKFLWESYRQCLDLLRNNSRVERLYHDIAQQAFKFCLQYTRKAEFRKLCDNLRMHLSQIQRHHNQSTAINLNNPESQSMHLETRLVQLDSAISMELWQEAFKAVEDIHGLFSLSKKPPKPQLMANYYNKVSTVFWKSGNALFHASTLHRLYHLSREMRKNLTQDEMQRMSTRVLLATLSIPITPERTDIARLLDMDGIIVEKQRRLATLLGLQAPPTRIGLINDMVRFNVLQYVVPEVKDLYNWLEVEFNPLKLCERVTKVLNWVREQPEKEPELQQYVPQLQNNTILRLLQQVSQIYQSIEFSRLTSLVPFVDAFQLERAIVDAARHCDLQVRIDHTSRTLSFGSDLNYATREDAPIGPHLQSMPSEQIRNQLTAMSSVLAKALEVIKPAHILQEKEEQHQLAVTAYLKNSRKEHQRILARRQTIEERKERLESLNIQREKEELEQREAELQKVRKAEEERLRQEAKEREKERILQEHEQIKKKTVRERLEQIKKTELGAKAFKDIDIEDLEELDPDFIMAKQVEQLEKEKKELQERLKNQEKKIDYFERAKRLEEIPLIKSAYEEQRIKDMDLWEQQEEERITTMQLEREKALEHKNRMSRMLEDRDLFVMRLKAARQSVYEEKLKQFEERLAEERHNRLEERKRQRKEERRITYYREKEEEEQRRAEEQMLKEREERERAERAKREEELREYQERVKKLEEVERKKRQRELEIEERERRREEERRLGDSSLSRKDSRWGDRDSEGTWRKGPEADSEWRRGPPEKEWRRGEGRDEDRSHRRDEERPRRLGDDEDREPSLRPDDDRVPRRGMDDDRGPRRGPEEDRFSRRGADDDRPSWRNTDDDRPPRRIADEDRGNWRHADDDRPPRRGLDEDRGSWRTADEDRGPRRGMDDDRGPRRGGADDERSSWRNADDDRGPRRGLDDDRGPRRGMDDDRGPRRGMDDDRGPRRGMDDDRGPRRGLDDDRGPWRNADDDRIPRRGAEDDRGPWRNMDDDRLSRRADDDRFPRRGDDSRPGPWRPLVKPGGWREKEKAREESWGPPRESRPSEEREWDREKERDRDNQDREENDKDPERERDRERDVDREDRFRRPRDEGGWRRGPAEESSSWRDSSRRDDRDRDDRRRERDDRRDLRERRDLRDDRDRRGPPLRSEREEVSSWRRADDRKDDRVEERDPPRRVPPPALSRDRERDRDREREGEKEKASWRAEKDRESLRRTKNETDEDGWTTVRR
UniProt Q5W0V3, sequence (Q5W0V3 whole entry): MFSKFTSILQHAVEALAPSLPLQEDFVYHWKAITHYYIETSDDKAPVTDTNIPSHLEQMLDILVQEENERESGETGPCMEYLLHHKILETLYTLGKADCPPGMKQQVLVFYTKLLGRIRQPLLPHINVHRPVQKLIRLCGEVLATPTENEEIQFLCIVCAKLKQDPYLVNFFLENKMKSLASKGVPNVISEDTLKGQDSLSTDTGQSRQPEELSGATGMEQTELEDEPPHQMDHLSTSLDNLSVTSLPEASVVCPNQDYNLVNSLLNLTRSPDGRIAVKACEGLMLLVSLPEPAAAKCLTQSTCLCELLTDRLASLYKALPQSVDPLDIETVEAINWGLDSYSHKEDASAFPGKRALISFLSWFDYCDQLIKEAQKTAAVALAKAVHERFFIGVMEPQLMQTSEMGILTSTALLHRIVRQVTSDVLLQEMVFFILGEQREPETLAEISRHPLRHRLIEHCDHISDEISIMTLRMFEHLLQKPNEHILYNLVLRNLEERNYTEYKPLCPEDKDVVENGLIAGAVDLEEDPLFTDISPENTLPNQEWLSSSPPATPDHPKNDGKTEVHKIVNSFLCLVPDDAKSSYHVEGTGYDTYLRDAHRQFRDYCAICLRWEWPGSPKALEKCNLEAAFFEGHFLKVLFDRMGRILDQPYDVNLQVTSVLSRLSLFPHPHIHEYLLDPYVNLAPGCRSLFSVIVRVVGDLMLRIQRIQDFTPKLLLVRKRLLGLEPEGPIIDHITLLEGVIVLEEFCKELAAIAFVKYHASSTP
UniProt Q32P51, sequence (Q32P51 whole entry): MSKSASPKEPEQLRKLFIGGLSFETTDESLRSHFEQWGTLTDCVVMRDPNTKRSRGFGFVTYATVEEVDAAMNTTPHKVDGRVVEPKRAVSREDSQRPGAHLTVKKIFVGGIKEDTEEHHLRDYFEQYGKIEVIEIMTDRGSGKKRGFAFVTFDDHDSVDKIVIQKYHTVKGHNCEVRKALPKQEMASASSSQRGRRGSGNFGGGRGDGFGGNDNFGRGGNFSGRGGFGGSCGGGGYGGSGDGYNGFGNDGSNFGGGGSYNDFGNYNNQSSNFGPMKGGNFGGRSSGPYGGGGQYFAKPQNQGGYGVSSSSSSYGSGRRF
UniProt Q5K651, sequence (Q5K651 whole entry, one chain of several): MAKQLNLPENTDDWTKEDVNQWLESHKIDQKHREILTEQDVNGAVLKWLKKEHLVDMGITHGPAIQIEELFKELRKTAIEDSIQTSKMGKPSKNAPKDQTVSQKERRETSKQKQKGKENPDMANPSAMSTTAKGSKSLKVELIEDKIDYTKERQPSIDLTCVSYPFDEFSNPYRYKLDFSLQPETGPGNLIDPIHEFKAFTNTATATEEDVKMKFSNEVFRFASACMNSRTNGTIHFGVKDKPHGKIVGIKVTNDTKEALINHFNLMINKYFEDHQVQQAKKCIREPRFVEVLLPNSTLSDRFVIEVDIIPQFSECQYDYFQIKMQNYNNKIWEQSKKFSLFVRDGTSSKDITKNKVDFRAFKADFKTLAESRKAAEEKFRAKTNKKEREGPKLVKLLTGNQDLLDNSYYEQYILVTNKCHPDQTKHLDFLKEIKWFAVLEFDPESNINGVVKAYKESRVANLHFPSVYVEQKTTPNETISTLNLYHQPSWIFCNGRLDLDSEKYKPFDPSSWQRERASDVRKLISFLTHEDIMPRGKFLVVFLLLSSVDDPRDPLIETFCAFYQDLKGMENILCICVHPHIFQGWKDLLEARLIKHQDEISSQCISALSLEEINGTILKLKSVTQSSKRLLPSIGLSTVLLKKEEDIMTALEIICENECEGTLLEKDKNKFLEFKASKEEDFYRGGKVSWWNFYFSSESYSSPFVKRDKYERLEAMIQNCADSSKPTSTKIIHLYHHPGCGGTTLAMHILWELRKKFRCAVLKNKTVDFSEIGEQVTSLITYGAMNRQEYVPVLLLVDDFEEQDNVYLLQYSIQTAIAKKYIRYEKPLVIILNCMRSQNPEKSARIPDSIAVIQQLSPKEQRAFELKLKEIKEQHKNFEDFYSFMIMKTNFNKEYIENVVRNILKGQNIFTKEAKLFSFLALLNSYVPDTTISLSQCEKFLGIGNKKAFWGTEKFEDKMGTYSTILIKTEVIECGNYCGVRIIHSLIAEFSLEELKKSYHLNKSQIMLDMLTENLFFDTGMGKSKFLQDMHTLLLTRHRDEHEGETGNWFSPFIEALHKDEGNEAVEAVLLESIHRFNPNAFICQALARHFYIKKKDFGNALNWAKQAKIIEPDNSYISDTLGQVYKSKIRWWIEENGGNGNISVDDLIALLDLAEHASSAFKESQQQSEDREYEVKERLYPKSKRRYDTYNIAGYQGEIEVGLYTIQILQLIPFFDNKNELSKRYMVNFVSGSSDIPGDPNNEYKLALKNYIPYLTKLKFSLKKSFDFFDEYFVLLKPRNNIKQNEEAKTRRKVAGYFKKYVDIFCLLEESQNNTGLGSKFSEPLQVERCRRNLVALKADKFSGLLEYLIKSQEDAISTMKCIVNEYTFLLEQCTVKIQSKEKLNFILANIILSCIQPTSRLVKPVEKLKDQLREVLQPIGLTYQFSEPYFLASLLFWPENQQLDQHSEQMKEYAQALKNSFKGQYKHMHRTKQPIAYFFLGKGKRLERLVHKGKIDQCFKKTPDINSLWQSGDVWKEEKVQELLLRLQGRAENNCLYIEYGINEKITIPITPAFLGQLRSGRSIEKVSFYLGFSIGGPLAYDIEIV
UniProt Q68E01, sequence (Q68E01 whole entry): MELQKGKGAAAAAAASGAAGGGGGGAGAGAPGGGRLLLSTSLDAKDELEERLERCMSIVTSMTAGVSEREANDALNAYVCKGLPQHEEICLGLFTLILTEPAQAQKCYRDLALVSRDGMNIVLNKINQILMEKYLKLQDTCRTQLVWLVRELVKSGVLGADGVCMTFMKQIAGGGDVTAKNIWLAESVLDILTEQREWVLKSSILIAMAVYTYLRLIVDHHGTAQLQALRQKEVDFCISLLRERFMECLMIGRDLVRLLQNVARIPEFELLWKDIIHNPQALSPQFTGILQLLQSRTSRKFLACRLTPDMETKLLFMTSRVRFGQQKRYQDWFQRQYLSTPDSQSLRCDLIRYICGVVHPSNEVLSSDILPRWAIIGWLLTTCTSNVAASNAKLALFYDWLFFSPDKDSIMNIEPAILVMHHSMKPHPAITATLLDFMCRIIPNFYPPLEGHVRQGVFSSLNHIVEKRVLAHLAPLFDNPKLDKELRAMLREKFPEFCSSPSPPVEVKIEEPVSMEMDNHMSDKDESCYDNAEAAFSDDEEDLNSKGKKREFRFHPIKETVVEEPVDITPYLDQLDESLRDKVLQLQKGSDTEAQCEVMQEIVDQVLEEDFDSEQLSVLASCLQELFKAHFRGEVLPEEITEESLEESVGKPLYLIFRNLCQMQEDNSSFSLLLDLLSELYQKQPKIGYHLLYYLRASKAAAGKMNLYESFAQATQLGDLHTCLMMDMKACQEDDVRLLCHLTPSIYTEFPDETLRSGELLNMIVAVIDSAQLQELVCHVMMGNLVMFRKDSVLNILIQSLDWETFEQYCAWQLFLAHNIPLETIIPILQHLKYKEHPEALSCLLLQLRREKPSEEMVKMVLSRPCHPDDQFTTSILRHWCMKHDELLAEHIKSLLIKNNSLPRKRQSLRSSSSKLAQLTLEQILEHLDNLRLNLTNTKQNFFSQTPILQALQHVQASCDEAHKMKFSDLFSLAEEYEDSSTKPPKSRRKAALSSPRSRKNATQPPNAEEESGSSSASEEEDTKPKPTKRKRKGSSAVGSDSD

Which NP40-soluble protein abundance (concentration: 0.1mM) does the source give for UniProt Q5K651|C9JKF1 here?
The NP40-soluble protein abundance was 1.04 ± 0.017.

What about the NP40-soluble protein abundance (concentration: 0.5mM) of the same target?
Its NP40-soluble protein abundance is 1.07 ± 0.021.

And the NP40-soluble protein abundance (concentration: 1mM)?
The NP40-soluble protein abundance was 0.998 ± 0.025.

And the NP40-soluble protein abundance (concentration: 2mM)?
The NP40-soluble protein abundance was 1.01 ± 0.062.

What about the NP40-soluble protein abundance (concentration: 4mM) of the same target?
The NP40-soluble protein abundance was 0.968 ± 0.083.

And the NP40-soluble protein abundance (concentration: 6mM)?
Its NP40-soluble protein abundance is 0.959 ± 0.047.

What about the NP40-soluble protein abundance (concentration: 8mM) of the same target?
Its NP40-soluble protein abundance is 0.985 ± 0.045.

What about the NP40-soluble protein abundance (concentration: 10mM) of the same target?
The NP40-soluble protein abundance was 0.949 ± 0.088.

With PSMD2 (UniProt Q13200) as the target, how does the NP40-soluble protein abundance (concentration: 0.1mM) read?
Its NP40-soluble protein abundance is 1.03 ± 0.077.

And the NP40-soluble protein abundance (concentration: 0.5mM)?
The NP40-soluble protein abundance was 1.1 ± 0.11.

And the NP40-soluble protein abundance (concentration: 1mM)?
Its NP40-soluble protein abundance is 1.01 ± 0.13.

What about the NP40-soluble protein abundance (concentration: 2mM) of the same target?
The NP40-soluble protein abundance was 1.08 ± 0.19.

What about the NP40-soluble protein abundance (concentration: 4mM) of the same target?
Its NP40-soluble protein abundance is 1.06 ± 0.17.

And the NP40-soluble protein abundance (concentration: 6mM)?
The NP40-soluble protein abundance was 1.08 ± 0.2.

And the NP40-soluble protein abundance (concentration: 8mM)?
Its NP40-soluble protein abundance is 1.04 ± 0.16.

And the NP40-soluble protein abundance (concentration: 10mM)?
Its NP40-soluble protein abundance is 1 ± 0.15.

How did the NP40-soluble protein abundance (concentration: 0.1mM) turn out when EIF3A (UniProt Q14152) was run?
The NP40-soluble protein abundance was 1.05 ± 0.031.

And the NP40-soluble protein abundance (concentration: 0.5mM)?
The NP40-soluble protein abundance was 1.08 ± 0.018.

What about the NP40-soluble protein abundance (concentration: 1mM) of the same target?
Its NP40-soluble protein abundance is 1.09 ± 0.062.

What about the NP40-soluble protein abundance (concentration: 2mM) of the same target?
Its NP40-soluble protein abundance is 1.18 ± 0.12.

What about the NP40-soluble protein abundance (concentration: 4mM) of the same target?
Its NP40-soluble protein abundance is 1.38 ± 0.23.

And the NP40-soluble protein abundance (concentration: 6mM)?
The NP40-soluble protein abundance was 1.53 ± 0.28.

What about the NP40-soluble protein abundance (concentration: 8mM) of the same target?
Its NP40-soluble protein abundance is 1.74 ± 0.34.

What about the NP40-soluble protein abundance (concentration: 10mM) of the same target?
The NP40-soluble protein abundance was 1.94 ± 0.38.

FAM160B1 (UniProt Q5W0V3) was tested. Which NP40-soluble protein abundance (concentration: 0.1mM) did it give?
Its NP40-soluble protein abundance is 1.03 ± 0.037.

What about the NP40-soluble protein abundance (concentration: 0.5mM) of the same target?
The NP40-soluble protein abundance was 1.03 ± 0.027.

What about the NP40-soluble protein abundance (concentration: 1mM) of the same target?
Its NP40-soluble protein abundance is 0.964 ± 0.029.

What about the NP40-soluble protein abundance (concentration: 2mM) of the same target?
Its NP40-soluble protein abundance is 0.959 ± 0.02.

What about the NP40-soluble protein abundance (concentration: 4mM) of the same target?
The NP40-soluble protein abundance was 0.9389 ± 0.0083.

What about the NP40-soluble protein abundance (concentration: 6mM) of the same target?
Its NP40-soluble protein abundance is 0.922 ± 0.0022.

What about the NP40-soluble protein abundance (concentration: 8mM) of the same target?
Its NP40-soluble protein abundance is 0.91 ± 0.033.

What about the NP40-soluble protein abundance (concentration: 10mM) of the same target?
The NP40-soluble protein abundance was 0.894 ± 0.051.

What does the source list for SNW1 (UniProt Q13573)?
NP40-soluble protein abundance (concentration: 0.1mM): 0.96 ± 0.049; NP40-soluble protein abundance (concentration: 0.5mM): 0.94 ± 0.064; NP40-soluble protein abundance (concentration: 1mM): 0.97 ± 0.028; NP40-soluble protein abundance (concentration: 2mM): 0.94 ± 0.071; NP40-soluble protein abundance (concentration: 4mM): 0.942 ± 0.063; NP40-soluble protein abundance (concentration: 6mM): 0.959 ± 0.041; NP40-soluble protein abundance (concentration: 8mM): 1.01 ± 0.046; NP40-soluble protein abundance (concentration: 10mM): 1.03 ± 0.051

Which results are given for Q5QPL9|Q9UKM9-2|Q9UKM9 (UniProt Q9UKM9)?
NP40-soluble protein abundance (concentration: 0.1mM): 0.927 ± 0.04; NP40-soluble protein abundance (concentration: 0.5mM): 1 ± 0.025; NP40-soluble protein abundance (concentration: 1mM): 1.07 ± 0.14; NP40-soluble protein abundance (concentration: 2mM): 1.07 ± 0.2; NP40-soluble protein abundance (concentration: 4mM): 1.07 ± 0.28; NP40-soluble protein abundance (concentration: 6mM): 1.05 ± 0.25; NP40-soluble protein abundance (concentration: 8mM): 1.01 ± 0.24; NP40-soluble protein abundance (concentration: 10mM): 0.949 ± 0.23

For PPP2R5A (UniProt Q15172), which NP40-soluble protein abundance (concentration: 0.1mM) is on record?
The NP40-soluble protein abundance was 1.04 ± 0.063.

And the NP40-soluble protein abundance (concentration: 0.5mM)?
Its NP40-soluble protein abundance is 0.993 ± 0.046.

What about the NP40-soluble protein abundance (concentration: 1mM) of the same target?
The NP40-soluble protein abundance was 0.939 ± 0.011.

What about the NP40-soluble protein abundance (concentration: 2mM) of the same target?
Its NP40-soluble protein abundance is 0.9 ± 0.033.

And the NP40-soluble protein abundance (concentration: 4mM)?
Its NP40-soluble protein abundance is 0.877 ± 0.048.

And the NP40-soluble protein abundance (concentration: 6mM)?
Its NP40-soluble protein abundance is 0.864 ± 0.04.

What about the NP40-soluble protein abundance (concentration: 8mM) of the same target?
Its NP40-soluble protein abundance is 0.862 ± 0.097.

What about the NP40-soluble protein abundance (concentration: 10mM) of the same target?
Its NP40-soluble protein abundance is 0.848 ± 0.055.

How did the NP40-soluble protein abundance (concentration: 0.1mM) turn out when UniProt Q68E01|Q68E01-2 was run?
Its NP40-soluble protein abundance is 1.01 ± 0.028.

And the NP40-soluble protein abundance (concentration: 0.5mM)?
Its NP40-soluble protein abundance is 1.01 ± 0.026.

And the NP40-soluble protein abundance (concentration: 1mM)?
Its NP40-soluble protein abundance is 1.03 ± 0.027.

And the NP40-soluble protein abundance (concentration: 2mM)?
Its NP40-soluble protein abundance is 1.03 ± 0.03.

And the NP40-soluble protein abundance (concentration: 4mM)?
The NP40-soluble protein abundance was 1.08 ± 0.026.

What about the NP40-soluble protein abundance (concentration: 6mM) of the same target?
Its NP40-soluble protein abundance is 1.12 ± 0.053.

What about the NP40-soluble protein abundance (concentration: 8mM) of the same target?
Its NP40-soluble protein abundance is 1.11 ± 0.036.

What about the NP40-soluble protein abundance (concentration: 10mM) of the same target?
Its NP40-soluble protein abundance is 1.11 ± 0.021.

What does the source list for UniProt P62277?
NP40-soluble protein abundance (concentration: 0.1mM): 0.945 ± 0.11; NP40-soluble protein abundance (concentration: 0.5mM): 0.964 ± 0.11; NP40-soluble protein abundance (concentration: 1mM): 1.03 ± 0.22; NP40-soluble protein abundance (concentration: 2mM): 1.02 ± 0.3; NP40-soluble protein abundance (concentration: 4mM): 0.802 ± 0.25; NP40-soluble protein abundance (concentration: 6mM): 0.796 ± 0.27; NP40-soluble protein abundance (concentration: 8mM): 0.626 ± 0.17; NP40-soluble protein abundance (concentration: 10mM): 0.816 ± 0.29

LARP1 (UniProt Q6PKG0) was tested. Which NP40-soluble protein abundance (concentration: 0.1mM) did it give?
Its NP40-soluble protein abundance is 1.02 ± 0.039.

And the NP40-soluble protein abundance (concentration: 0.5mM)?
Its NP40-soluble protein abundance is 1.11 ± 0.06.

And the NP40-soluble protein abundance (concentration: 1mM)?
The NP40-soluble protein abundance was 1.32 ± 0.1.

And the NP40-soluble protein abundance (concentration: 2mM)?
The NP40-soluble protein abundance was 1.46 ± 0.11.

What about the NP40-soluble protein abundance (concentration: 4mM) of the same target?
The NP40-soluble protein abundance was 1.66 ± 0.16.

What about the NP40-soluble protein abundance (concentration: 6mM) of the same target?
The NP40-soluble protein abundance was 1.78 ± 0.17.

What about the NP40-soluble protein abundance (concentration: 8mM) of the same target?
Its NP40-soluble protein abundance is 1.88 ± 0.22.

What about the NP40-soluble protein abundance (concentration: 10mM) of the same target?
The NP40-soluble protein abundance was 1.99 ± 0.22.

Which NP40-soluble protein abundance (concentration: 0.1mM) does the source give for HNRNPA0 (UniProt Q13151) here?
Its NP40-soluble protein abundance is 0.975 ± 0.038.

What about the NP40-soluble protein abundance (concentration: 0.5mM) of the same target?
Its NP40-soluble protein abundance is 1 ± 0.024.

And the NP40-soluble protein abundance (concentration: 1mM)?
Its NP40-soluble protein abundance is 1 ± 0.038.

And the NP40-soluble protein abundance (concentration: 2mM)?
The NP40-soluble protein abundance was 0.989 ± 0.05.

What about the NP40-soluble protein abundance (concentration: 4mM) of the same target?
Its NP40-soluble protein abundance is 0.967 ± 0.035.

What about the NP40-soluble protein abundance (concentration: 6mM) of the same target?
The NP40-soluble protein abundance was 1 ± 0.046.

And the NP40-soluble protein abundance (concentration: 8mM)?
Its NP40-soluble protein abundance is 1.01 ± 0.052.

What about the NP40-soluble protein abundance (concentration: 10mM) of the same target?
The NP40-soluble protein abundance was 0.986 ± 0.058.

For P86790|P86791 (UniProt P86791+P86790), which NP40-soluble protein abundance (concentration: 0.1mM) is on record?
Its NP40-soluble protein abundance is 1.06 ± 0.015.

And the NP40-soluble protein abundance (concentration: 0.5mM)?
The NP40-soluble protein abundance was 1.06 ± 0.072.

And the NP40-soluble protein abundance (concentration: 1mM)?
Its NP40-soluble protein abundance is 1.03 ± 0.063.

And the NP40-soluble protein abundance (concentration: 2mM)?
The NP40-soluble protein abundance was 0.99 ± 0.038.

What about the NP40-soluble protein abundance (concentration: 4mM) of the same target?
Its NP40-soluble protein abundance is 1.01 ± 0.068.

And the NP40-soluble protein abundance (concentration: 6mM)?
Its NP40-soluble protein abundance is 0.948 ± 0.038.

What about the NP40-soluble protein abundance (concentration: 8mM) of the same target?
Its NP40-soluble protein abundance is 0.943 ± 0.029.

And the NP40-soluble protein abundance (concentration: 10mM)?
The NP40-soluble protein abundance was 0.924 ± 0.0097.

Which NP40-soluble protein abundance (concentration: 0.1mM) does the source give for HNRNPA1L2 (UniProt Q32P51) here?
The NP40-soluble protein abundance was 1.34 ± 0.52.

What about the NP40-soluble protein abundance (concentration: 0.5mM) of the same target?
Its NP40-soluble protein abundance is 1.32 ± 0.58.

What about the NP40-soluble protein abundance (concentration: 1mM) of the same target?
Its NP40-soluble protein abundance is 1.8 ± 0.79.

What about the NP40-soluble protein abundance (concentration: 2mM) of the same target?
The NP40-soluble protein abundance was 1.49 ± 0.44.

And the NP40-soluble protein abundance (concentration: 4mM)?
The NP40-soluble protein abundance was 1.47 ± 0.51.

And the NP40-soluble protein abundance (concentration: 6mM)?
The NP40-soluble protein abundance was 1.67 ± 0.65.

What about the NP40-soluble protein abundance (concentration: 8mM) of the same target?
Its NP40-soluble protein abundance is 1.92 ± 0.8.

And the NP40-soluble protein abundance (concentration: 10mM)?
Its NP40-soluble protein abundance is 1.58 ± 0.35.

UniProt Q14103-3|D6RF44|Q14103-4 was tested. Which NP40-soluble protein abundance (concentration: 0.1mM) did it give?
The NP40-soluble protein abundance was 0.913 ± 0.097.

And the NP40-soluble protein abundance (concentration: 0.5mM)?
The NP40-soluble protein abundance was 0.946 ± 0.094.

And the NP40-soluble protein abundance (concentration: 1mM)?
Its NP40-soluble protein abundance is 0.943 ± 0.085.

What about the NP40-soluble protein abundance (concentration: 2mM) of the same target?
The NP40-soluble protein abundance was 0.894 ± 0.1.

What about the NP40-soluble protein abundance (concentration: 4mM) of the same target?
Its NP40-soluble protein abundance is 0.903 ± 0.1.

And the NP40-soluble protein abundance (concentration: 6mM)?
Its NP40-soluble protein abundance is 0.915 ± 0.084.

And the NP40-soluble protein abundance (concentration: 8mM)?
Its NP40-soluble protein abundance is 0.947 ± 0.11.

And the NP40-soluble protein abundance (concentration: 10mM)?
The NP40-soluble protein abundance was 0.929 ± 0.11.
